# Results as given in PubChem BioAssay.
# Inconclusive results are not listed. The list shows a part of the results. Active and inactive are the calls of the source.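 How the source made its calls, unless noted: active means GFP response below 50% of the DMSO control; inconclusive means fewer than 70 events counted for a yeast strain; inactive means the rest.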
# Experiments:
# [1] = biological target: Regulator of G-protein signaling 16 (Homo sapiens) (UniProt O15492); assay: modulators of RGS–Galpha-o binding, primary screen, biochemical, multiplexed beads, flow cytometry, RGS4/7/8/16/19 (AID 1504); conditions: multiplexed bead flow cytometry, measured here: RGS16 interaction, at 10 µM;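 further: fluorescently labeled Galpha-o bound to GDP with aluminium fluoride binding biotinylated RGS beads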
# [2] = biological target: Regulator of G-protein signaling 19 (Homo sapiens) (UniProt P49795); assay: as above; conditions: multiplexed bead flow cytometry, measured here: RGS19 interaction, at 10 µM
# [3] = biological target: Regulator of G-protein signaling 7 (Homo sapiens) (UniProt P49802); assay: as above; conditions: multiplexed bead flow cytometry, measured here: RGS7 interaction, at 10 µM
# [4] = biological target: Regulator of G-protein signaling 8 (Homo sapiens) (UniProt P57771); assay: as above; conditions: multiplexed bead flow cytometry, measured here: RGS8 interaction, at 10 µM
# [5] = disruption of biotin probe capture by avidin, counter-screen for RGS protein interaction modulators, biochemical, flow cytometry, bead-based (AID 1783;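 active means inhibition above 50%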;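 further: median green fluorescence of gated singlet beads compared with DMSO control wells; 0% = DMSO wells and 100% = complete loss of bead fluorescence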); conditions: streptavidin beads, fluorescein-biotin binding; at 10 µM, stronger effect = higher value
# [6] = biological target: Guanine nucleotide-binding protein G(o) subunit alpha (Homo sapiens) (UniProt P09471); assay: RGS8-Galphao binding modulators, confirmation, biochemical, multiplexed bead flow cytometry, single concentration (AID 1836; in the data active means binding response below about 72% or above about 130%; inactive means in between;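 further: Galphao activated as GDP AlF4 complex before binding bead RGS8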); conditions: bead-based flow cytometry RGS8-Galphao binding, fluorescence; at 10 µM; actives lie on both sides
# Guanine nucleotide-binding protein G(o) subunit alpha (Homo sapiens), sequence (P09471 whole entry, looked up): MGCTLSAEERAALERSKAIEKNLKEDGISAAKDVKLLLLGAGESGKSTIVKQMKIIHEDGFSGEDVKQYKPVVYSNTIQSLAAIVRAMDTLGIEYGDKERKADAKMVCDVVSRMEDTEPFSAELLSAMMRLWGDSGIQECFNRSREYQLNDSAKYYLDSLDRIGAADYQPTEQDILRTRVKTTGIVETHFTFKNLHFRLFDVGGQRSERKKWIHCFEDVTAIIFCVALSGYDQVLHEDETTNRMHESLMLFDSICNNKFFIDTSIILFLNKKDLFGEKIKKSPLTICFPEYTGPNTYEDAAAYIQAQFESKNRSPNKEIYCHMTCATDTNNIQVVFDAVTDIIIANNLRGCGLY
# [7] = biological target: Guanine nucleotide-binding protein G(o) subunit alpha (Homo sapiens) (UniProt P09471); assay: RGS7-Galphao binding modulators, confirmation, biochemical, multiplexed bead flow cytometry, single concentration (AID 1837; in the data active means response below about 75% or above about 130%; inactive means in between;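 further: fluorescent Galphao activated with GDP and aluminum fluoride binding bead-coupled RGS7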); conditions: bead-based flow cytometry RGS7-Galphao binding; at 10 µM; actives lie on both sides
# [8] = biological target: Regulator of G-protein signaling 16 (Homo sapiens) + Guanine nucleotide-binding protein G(o) subunit alpha (Homo sapiens) (UniProt O15492+P09471); assay: modulators of RGS16-Galphao protein binding, confirmation, biochemical, single concentration, multiplexed bead flow cytometry (AID 1838; in the data active means response below about 74% or above about 130%; inactive means in between;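 further: Galphao activated as the GDP aluminium fluoride complex binding bead-coupled RGS16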); conditions: bead-based flow cytometry, at 10 µM, actives lie on both sides
# Regulator of G-protein signaling 16 (Homo sapiens) + Guanine nucleotide-binding protein G(o) subunit alpha (Homo sapiens), sequence (O15492 whole entry, looked up): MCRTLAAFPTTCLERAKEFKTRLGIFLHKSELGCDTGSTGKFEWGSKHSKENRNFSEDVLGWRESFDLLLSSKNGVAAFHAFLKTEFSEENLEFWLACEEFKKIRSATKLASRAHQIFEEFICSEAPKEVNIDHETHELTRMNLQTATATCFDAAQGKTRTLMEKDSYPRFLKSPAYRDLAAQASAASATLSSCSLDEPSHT
# Regulator of G-protein signaling 16 (Homo sapiens) + Guanine nucleotide-binding protein G(o) subunit alpha (Homo sapiens), sequence (P09471 whole entry, looked up): as the sequence (P09471 whole entry, looked up) above
# [9] = biological target: Guanine nucleotide-binding protein G(o) subunit alpha (Homo sapiens) (UniProt P09471); assay: modulators of RGS4-Galphao protein binding, confirmation, biochemical, single concentration, multiplexed bead flow cytometry (AID 1840; in the data active means binding response below about 74% or above about 130%; inactive means in between); conditions: at 10 µM, actives lie on both sides
# [10] = biological target: Guanine nucleotide-binding protein G(o) subunit alpha (Homo sapiens) + Regulator of G-protein signaling 19 (Homo sapiens) (UniProt P09471+P49795); assay: regulators of RGS19-Galphao binding, confirmation, biochemical, single point, multiplexed bead flow cytometry (AID 1841; in the data active means response below about 50% or above about 160%; inactive means in between;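 further: 100% = no compound control and 0% = blank background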); conditions: bead-based flow cytometry RGS19-Galphao binding; at 10 µM; actives lie on both sides
# Guanine nucleotide-binding protein G(o) subunit alpha (Homo sapiens) + Regulator of G-protein signaling 19 (Homo sapiens), sequence (P09471 whole entry, looked up): as above
# Guanine nucleotide-binding protein G(o) subunit alpha (Homo sapiens) + Regulator of G-protein signaling 19 (Homo sapiens), sequence (P49795 whole entry, looked up): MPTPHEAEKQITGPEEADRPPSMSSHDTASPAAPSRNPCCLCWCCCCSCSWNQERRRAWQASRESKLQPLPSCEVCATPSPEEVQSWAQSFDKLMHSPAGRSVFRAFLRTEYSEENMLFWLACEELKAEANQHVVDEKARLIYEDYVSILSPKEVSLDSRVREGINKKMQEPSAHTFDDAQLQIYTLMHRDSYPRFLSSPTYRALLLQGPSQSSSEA
# [11] = yeast TOR pathway RPL19A-GFP modulators, primary screen, cell-based, S. cerevisiae, multiplex flow cytometry (AID 1862; in the data active means percent of DMSO control GFP below about 86%;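 further: lower values mimic rapamycin by blocking the RPL19A rise seen in DMSO cells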); conditions: S. cerevisiae RPL19A-GFP strain, flow cytometry fluorescence, 3 h; at 10 µM; stronger effect = lower value
# [12] = modulators of MEP2-GFP levels in yeast, primary screen, S. cerevisiae, multiplex flow cytometry (AID 1867;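 active means GFP response, as percent of the DMSO control, above the screen-wide mean plus 3 SD, about 139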;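 further: median GFP channel fluorescence of barcode-gated MEP2-GFP cells measured by flow cytometry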); conditions: S. cerevisiae MEP2-GFP strain, 3 h, at 10 µM, stronger effect = higher value, 100% means same as DMSO wells
# [13] = modulators of CIT2-GFP expression in yeast, primary screen, S. cerevisiae, GFP fusion, multiplex flow cytometry (AID 1870;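 active means percent response above a set limit, the screen-wide mean plus 3 SD, cut at about 130% in these data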;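 further: barcoded CIT2-GFP strain pooled with four other GFP strains with rapamycin as positive control; median GFP fluorescence per well over plate mean of DMSO wells so 100% = DMSO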); conditions: 3 h, at 10 µM, stronger effect = higher value
# [14] = modulators of LAP4-GFP expression in yeast, primary screen, S. cerevisiae, multiplex flow cytometry (AID 1873;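 active means GFP signal, as percent of the solvent control, above the screen mean plus 3 SD, about 149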); conditions: 3 h, at 10 µM, stronger effect = higher value
# [15] = modulators of AGP1-GFP expression in yeast TOR pathway, primary screen, cell-based, multiplex flow cytometry, S. cerevisiae (AID 1887;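 active means GFP signal above the screen-wide mean plus 3 SD, that is over about 124.5% of the solvent control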;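 further: AGP1-GFP fusion strain of S. cerevisiae within a five-strain barcoded multiplex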); conditions: 3 h, at 10 µM, stronger effect = higher value
# [16] = RPL19A-GFP modulators, yeast TOR pathway, confirmation, cell-based, S. cerevisiae, flow cytometry, cherry picks, mother/daughter gates (AID 2270); conditions: S. cerevisiae RPL19A-GFP strain, 3 h, at 10 µM, stronger effect = lower value, 100 = same GFP as DMSO wells
# [17] = LAP4-GFP expression modulators in yeast, confirmation, cell-based, cherry picks, flow cytometry, mother/daughter gates (AID 2271;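 active means GFP response above 150% of the DMSO control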;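 further: ratio of sample to DMSO plate mean so 100% equals DMSO level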); conditions: S. cerevisiae LAP4-GFP strain, 3 h, at 10 µM, stronger effect = higher value, 100 means same as DMSO control
# [18] = modulators of MEP2-GFP levels in yeast, confirmation, S. cerevisiae, flow cytometry GFP, cherry picks (AID 2272;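 active means GFP response above 150% of the DMSO control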;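 further: ratio of well signal to plate DMSO mean so 100% equals DMSO level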); conditions: S. cerevisiae MEP2-GFP strain, 3 h, at 10 µM, stronger effect = higher value
# [19] = modulators of CIT2-GFP expression in yeast, confirmation, S. cerevisiae, GFP fusion, cherry picks, mother/daughter gates (AID 2274;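 active means GFP response above 150% of the DMSO level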); conditions: S. cerevisiae CIT2-GFP strain, flow cytometry, 3 h, at 10 µM, stronger effect = higher value
# [20] = inhibitors of CD8+ T cell-vesicle binding, pilot screen, LFA-1/ICAM-1 modulator project, MLPCN validation set, flow cytometry (AID 2523;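 active means response below a set limit, under 55% cells CD8-positive and vesicle-bound, and CD8 cells' 90th-percentile brightness under 279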;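 on vesicle binding response: mean PE anti-B7-1 fluorescence of CD8+ cells relative to row control; 100% = QL9-loaded vesicles with DMSO vehicle in the same plate row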); conditions: 2C mouse CD8+ T cells, at 7 µM, stronger effect = lower value; double positive events: measured here: CD8+/vesicle+ event percentage
# [21] = measured here: daughter cell gate
# [22] = measured here: mother cell gate
# [23] = measured here: daughter cell gate response
# [24] = measured here: mother cell gate response
compound,measurement,setting,value
O=C(NCc1ccc(F)cc1)C1CCC(CNc2c(N3CCOCC3)c(=O)c2=O)CC1 (stereo not drawn),RGS16–Galpha-o binding response,[1],3.97%
same,RGS19–Galpha-o binding response,[2],357%
same,RGS7–Galpha-o binding response,[3],-657%
same,RGS8–Galpha-o binding response,[4],8.33%
same,inhibition,[5],0% (inactive)
same,binding response (% of control),[6],101% (inactive)
same,response (percent of control binding),[7],100% (inactive)
same,response (% of control binding),[8],98.7% (inactive)
same,binding response (% of control),[9],101% (inactive)
same,response (percent of control binding),[10],98.1% (inactive)
C[C@]12C[C@H](O)[C@H]3[C@@H](CCC4=CC(=O)CC[C@@]43C)[C@@H]1CC[C@@H]2C(=O)CO,percent of DMSO control GFP,[11],96.3% (inactive)
same,GFP response vs DMSO,[12],110% (inactive)
same,percent response of DMSO control,[13],112% (inactive)
same,GFP response vs DMSO,[14],78.1% (inactive)
same,"GFP response, % of DMSO",[15],101% (inactive)
same,GFP response vs DMSO,[16],98.2% (inactive)
same,GFP response vs DMSO,[16]; [21],98.9%
same,GFP response vs DMSO,[16]; [22],98.7%
same,GFP response relative to DMSO,[17],94.1% (inactive)
same,GFP response relative to DMSO,[17]; [23],94.4%
same,GFP response relative to DMSO,[17]; [24],94%
same,GFP response vs DMSO,[18],98.3% (inactive)
same,"GFP response, % of DMSO",[19],105% (inactive)
same,"GFP response, % of DMSO",[19]; [21],105%
same,"GFP response, % of DMSO",[19]; [22],106%
same,double positive events,[20],70.2%
same,vesicle binding response,[20],222% (inactive)
C1COC(NC(C2CC2)C2CC2)=N1,percent of DMSO control GFP,[11],89.3% (inactive)
same,GFP response vs DMSO,[12],148% (active)
same,percent response of DMSO control,[13],110% (inactive)
same,GFP response vs DMSO,[14],85.3% (inactive)
same,"GFP response, % of DMSO",[15],94.5% (inactive)
same,GFP response vs DMSO,[16],96% (inactive)
same,GFP response vs DMSO,[16]; [21],97.1%
same,GFP response vs DMSO,[16]; [22],97.6%
same,GFP response relative to DMSO,[17],95.4% (inactive)
same,GFP response relative to DMSO,[17]; [23],96%
same,GFP response relative to DMSO,[17]; [24],95.1%
same,GFP response vs DMSO,[18],96.2% (inactive)
same,"GFP response, % of DMSO",[19],98.3% (inactive)
same,"GFP response, % of DMSO",[19]; [21],101%
same,"GFP response, % of DMSO",[19]; [22],97.3%
same,double positive events,[20],64.4%
same,vesicle binding response,[20],227% (inactive)
C[C@]12CCC(=O)C=C1[C@H](O)C[C@@H]1[C@@H]2[C@@H](O)C[C@@]2(C)[C@H]1CC[C@]2(O)C(=O)CO,percent of DMSO control GFP,[11],106% (inactive)
same,GFP response vs DMSO,[12],105% (inactive)
same,percent response of DMSO control,[13],102% (inactive)
same,GFP response vs DMSO,[14],102% (inactive)
same,"GFP response, % of DMSO",[15],107% (inactive)
same,GFP response vs DMSO,[16],99.1% (inactive)
same,GFP response vs DMSO,[16]; [21],99.1%
same,GFP response vs DMSO,[16]; [22],99.2%
same,GFP response relative to DMSO,[17],97.7% (inactive)
same,GFP response relative to DMSO,[17]; [23],97.9%
same,GFP response relative to DMSO,[17]; [24],95.6%
same,GFP response vs DMSO,[18],99.5% (inactive)
same,"GFP response, % of DMSO",[19],102% (inactive)
same,"GFP response, % of DMSO",[19]; [21],104%
same,"GFP response, % of DMSO",[19]; [22],101%
same,double positive events,[20],63.9%
same,vesicle binding response,[20],182% (inactive)
Cc1cc2nc(C)n(CCCNC(=O)Nc3ccccc3)c2cc1C,RGS16–Galpha-o binding response,[1],283%
same,RGS19–Galpha-o binding response,[2],94.8%
same,RGS7–Galpha-o binding response,[3],180%
same,RGS8–Galpha-o binding response,[4],170%
same,inhibition,[5],-0.5% (inactive)
same,binding response (% of control),[6],102% (inactive)
same,response (percent of control binding),[7],104% (inactive)
same,response (% of control binding),[8],103% (inactive)
same,binding response (% of control),[9],104% (inactive)
same,response (percent of control binding),[10],97.2% (inactive)
Cn1c(=O)c(C(=O)NCCO)c(O)c2ccccc21,percent of DMSO control GFP,[11],103% (inactive)
same,GFP response vs DMSO,[12],105% (inactive)
same,percent response of DMSO control,[13],103% (inactive)
same,GFP response vs DMSO,[14],104% (inactive)
same,"GFP response, % of DMSO",[15],113% (inactive)
same,GFP response vs DMSO,[16],101% (inactive)
same,GFP response vs DMSO,[16]; [21],102%
same,GFP response vs DMSO,[16]; [22],103%
same,GFP response relative to DMSO,[17],87.6% (inactive)
same,GFP response relative to DMSO,[17]; [23],86.4%
same,GFP response relative to DMSO,[17]; [24],88.7%
same,GFP response vs DMSO,[18],96.2% (inactive)
same,"GFP response, % of DMSO",[19],96.9% (inactive)
same,"GFP response, % of DMSO",[19]; [21],108%
same,"GFP response, % of DMSO",[19]; [22],97.3%
same,double positive events,[20],60.8%
same,vesicle binding response,[20],185% (inactive)
